Assay outcomes as filed in PubChem BioAssay.
EPAC1 antag – EPAC1 (human) antagonism | O95398 | EPAC1 GEF assay, Rap1b-BODIPY-GDP exchange fluorescence | Potency, µM (titrated, usually from 115 µM), for the others: top-dose activity change, negative = inhibition, most hits filed as inhibitors | actives 0.14% (n = 360,000);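 note: plate controls were vehicle for no effect and positive control for full effect; nearly all actives have a fitted effect of over 50% in size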
USP1-UAF1 inh – blocks the human USP1/UAF1 deubiquitinase complex | AID 743255 | O94782 | recombinant USP1/UAF1, Ub-Rhodamine cleavage fluorescence | Potency, µM (highest dose often 57.1 µM), for inactives: at the highest dose activity change, negative = inhibition, most hits filed as inhibitors | actives 0.23% (n = 390,000); note: % is set by controls: 0 for no effect and ±100 for the full control effect; nearly all actives have a fitted effect of over 60% in size
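USP1/UAF1 complex at 1 nM was preincubated with compound for 15 min at room temperature, then Ub-Rho substrate (150nM final) was added. Fluorescence (480/540 nm) was read kinetically, 6 reads every 60 seconds.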
EPAC1 ag – activates human EPAC1 exchange factor; AID 720707; actives 0.073% (n = 360,000); O95398; EPAC1 agonist qHTS, biochemical assay; response scale: 100% = response to 6.5 mM cAMP; Potency, µM (top dose mostly 154 µM), for the others: at the highest dose activation, hits mostly activators; note: nearly all actives have a fitted effect of over 60% in size
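Nucleotide exchange by EPAC1 (100 nM) on Rap1B–BODIPY-GDP (250 nM) in the presence of 50 uM GDP is tracked fluorescently at 480/540 nm over 30 min. Signals are normalized to a 6.5 mM cAMP control.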
EPAC2 antagonist – EPAC2 (human) antagonism | EPAC2 GEF exchange of Rap1B-BODIPY-GDP, fluorescence | Q8WZA2 | Potency, µM (titrated, usually from 114 µM), inactives show top-dose activity, negative = inhibition, hits mostly inhibitors | actives 0.18% (n = 360,000); note: % is set by controls: 0 for no effect and ±100 for the full control effect; nearly all actives have a fitted effect of over 45% in size
Target sequence (Q8WZA2 whole entry, looked up): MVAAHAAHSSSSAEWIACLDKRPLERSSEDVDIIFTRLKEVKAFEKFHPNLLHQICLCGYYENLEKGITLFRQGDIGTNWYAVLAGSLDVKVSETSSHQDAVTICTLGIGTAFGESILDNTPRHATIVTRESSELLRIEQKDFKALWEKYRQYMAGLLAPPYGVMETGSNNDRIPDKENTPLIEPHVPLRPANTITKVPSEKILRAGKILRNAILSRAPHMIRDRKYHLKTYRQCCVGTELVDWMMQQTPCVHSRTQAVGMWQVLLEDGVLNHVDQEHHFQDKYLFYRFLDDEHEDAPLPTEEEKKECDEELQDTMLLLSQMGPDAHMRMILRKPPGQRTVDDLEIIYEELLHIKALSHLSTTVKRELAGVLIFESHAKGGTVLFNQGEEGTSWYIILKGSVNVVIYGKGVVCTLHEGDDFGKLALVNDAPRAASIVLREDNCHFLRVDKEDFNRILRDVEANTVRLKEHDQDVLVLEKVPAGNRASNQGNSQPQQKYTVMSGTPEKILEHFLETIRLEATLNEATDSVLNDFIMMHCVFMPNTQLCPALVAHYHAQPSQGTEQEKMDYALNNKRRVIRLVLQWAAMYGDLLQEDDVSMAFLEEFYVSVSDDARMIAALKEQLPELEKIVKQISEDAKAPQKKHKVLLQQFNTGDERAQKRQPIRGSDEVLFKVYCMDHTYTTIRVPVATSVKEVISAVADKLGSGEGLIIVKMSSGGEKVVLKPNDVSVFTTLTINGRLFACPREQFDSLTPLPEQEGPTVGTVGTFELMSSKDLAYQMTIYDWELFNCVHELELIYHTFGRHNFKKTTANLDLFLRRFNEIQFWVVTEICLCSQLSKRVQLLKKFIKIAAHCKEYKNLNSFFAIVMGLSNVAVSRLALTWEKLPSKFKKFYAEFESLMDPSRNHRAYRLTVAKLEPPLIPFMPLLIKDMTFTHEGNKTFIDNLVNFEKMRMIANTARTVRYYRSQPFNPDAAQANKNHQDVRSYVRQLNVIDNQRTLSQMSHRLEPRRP
EPAC2 agonist – agonists of human EPAC2 (RAPGEF4); Q8WZA2; EPAC2 activation, biochemical qHTS; response scale: 100% = 6.5 mM cAMP response; Potency, µM (series often up to 154 µM), without a hit: at the top dose activation, usual class: activators; actives 0.079% (n = 360,000); AID 720711; note: nearly all actives have a fitted effect of over 50% in size
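EPAC2 (100 nM) mixed with Rap1B loaded with BODIPY-GDP (250 nM) plus 50 uM unlabeled GDP; compounds pinned in, 5 min RT, then read every 5 min for 30 min (ex 480, em 540 nm). Normalized to cAMP control.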
BRCA1 expr act – activators of BRCA1 expression. MCF7-BRCA1-FFLuc reporter, luminescence, 48 h; response scale: scaled: vehicle 0%, 10 µM genistein 100%. Potency, µM (doses to about 46.1 µM), inactives show at the highest dose activation, most hits filed as activators. actives 1.1% (n = 380,000); note: nearly all actives have a fitted effect of over 80% in size
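Compounds are tested at multiple concentrations on MCF7 BRCA1-luciferase reporter cells seeded at 2000 per well; after 48 h, a single luminescence end-point is taken and curves fitted to the normalized data.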
* = called active by the depositor; i = inactive; ? = inconclusive; nt = not tested or not shown. The list is not random: actives were taken first. Their share in the collection is about 1.4%. Calls come from the whole dose curve; as a rule, active = well fitted curve in the direction sought with a large enough effect; inconclusive = small, poorly fitted or top-dose-only effect, or another doubt; inactive = no such curve, though single readings can be large; an effect the other way counts as inactive or inconclusive. Potency is the fitted concentration of half-maximal effect.

SMILES | EPAC1 antag | USP1-UAF1 inh | EPAC1 ag | EPAC2 antagonist | EPAC2 agonist | BRCA1 expr act
CCCCN(C(=O)c1ccccc1OCc1ccc(F)cc1)c1c(N)n(CC(C)C)c(=O)[nH]c1=O | -4% | -4% | -14% | -7% | 0% | -21%
c1cc(CSc2nnc(-c3ccc4c(c3)OCO4)o2)ccn1 | -17% | 3% | -3% | -9% | 8% | 3.2µM*
Cc1nn(CC(=O)c2ccccc2Cl)c(C)c1[N+](=O)[O-] | -6% | -6% | 9% | -12% | -1% | 10µM*
CC(C)OC(=O)c1ccc2ccc(-c3ccccc3)nc2c1 | -5% | nt | -10% | -14% | 10% | 40%
O=C(COc1ccccc1C(=O)Nc1ccccc1)Nc1ccc2ccccc2c1 | nt | nt | nt | nt | nt | -44%
O=C(Nc1ccc2nc(-c3ccco3)c(-c3ccco3)nc2c1)N1CCN(c2ccccn2)CC1 | 35µM* | -15% | 2% | -14% | 2% | -8%
Cc1ccc(Nc2nnc(-c3ccc4c(c3)OCO4)o2)c(C)c1 | -12% | -5% | 1% | -12% | -1% | 10µM*
Cc1ccc(CNc2ccc3c(c2)ncn3C)cc1 | 1% | ? | 5% | 2% | 7% | 5µM*
O=C(c1cnn(-c2ccccc2)c1)c1ccccc1O | ? | -6% | 17% | -14% | 21% | ?
O=C(Nc1ccc(N2CCOCC2)cc1)c1ccc2nc(-c3ccco3)c(-c3ccco3)nc2c1 | 1% | -4% | -6% | 17% | 3% | -17%
O=C(Nc1nc2ccccc2s1)c1c(F)cccc1Cl | -25% | -18% | -1% | -5% | 2% | 10µM*
Cc1ccc(-n2ncc3c(=O)n(CC(=O)N(C)C)cnc32)cc1C | -8% | -17% | 5% | -12% | 6% | 56%
CCOC(=O)[C@H]1[C@H]2COc3ccc(C)cc3[C@@H]2N2C(=O)c3ccc(C)cc3NC(=O)[C@@]12C | 10% | -18% | ? | 17% | 79µM* | -12%
COc1ccc(-c2coc3cc(OC(C)=O)c(OC)cc3c2=O)cc1 | 21% | -28% | -16% | 31% | 0% | 10µM*
CC(NC(=O)COC(=O)c1ccc(Br)o1)c1ccccc1 (stereo not given) | -16% | 2% | -5% | -1% | -3% | -5%
Nc1cc(N)c(OCC(F)(F)F)cc1OCC(F)(F)F | -1% | 25µM* | -19% | -5% | 5% | -13%
COc1ccc(/C(N)=N/OC(=O)C2CCCCC2)cc1OC | -28% | -8% | 4% | 1% | 6% | 2.8µM*
CCOC(=O)c1ccc(CNCc2ccccc2)cc1 | 2% | -5% | -5% | 5% | -1% | 11µM*
O=C(O)C1Nc2c(O)cc(Cl)c([N+](=O)[O-])c2C2C=CCC12 (stereo not given) | 13µM* | ? | 15% | -17% | 15% | -27%
Cc1cccc(COc2ccc(/C=N/NC(=O)c3nnn(-c4nonc4N)c3CN3CCCCC3)cc2)c1 | 0% | -24% | 11% | -9% | -1% | 57%
O=C(O)/C=C\C(=O)Nc1ccccc1C#Cc1ccccc1 | -29% | -11% | 4% | -5% | 4% | 26%
COC(=O)c1sc(NC(=O)COc2ccc(OC)cc2)nc1C | -3% | -14% | -9% | -11% | -8% | -3%
CCN(CC(=O)Nc1c(F)cccc1F)C(=O)C1CCN(S(=O)(=O)c2ccc(F)cc2)CC1 | -5% | -16% | -5% | 13% | 4% | -2%
CC(=O)Nc1nonc1-c1nnc(SCC(=O)Nc2cc(Cl)ccc2C)n1C | nt | 0% | nt | nt | nt | nt
Cc1cccc(NC(=O)C(=O)NCC2CCCO2)c1 (stereo not given) | 2% | -17% | 3% | 3% | 4% | 2.2µM*
SMILES | EPAC1 antag | USP1-UAF1 inh | EPAC1 ag | EPAC2 antagonist | EPAC2 agonist | BRCA1 expr act
CCOC(=O)c1cc(C(=O)Nc2ccc(C)c(F)c2)nn1C | 0% | -13% | 1% | 3% | -5% | 10µM*
CC(=O)C[C@@H]1OC[C@H](C(C)C)N1S(=O)(=O)c1ccc(C)cc1 | 17% | nt | 6% | -21% | -2% | nt
Cn1c(Nc2ccc(F)cc2)nc2ccccc21 | 12% | -22% | -3% | -9% | 3% | 32%
O=C(Nc1ccc(NC(=O)c2ccco2)cc1)c1ccco1 | -16% | -18% | 11% | 1% | 6% | 10µM*
O=C(NC(=S)Nc1ccccc1Br)c1ccco1 | ? | -4% | -6% | -9% | 1% | 13µM*
COc1ccc(OCc2csc(N)n2)cc1 | 3% | -21% | 3% | -12% | 10% | 10µM*
COC(=O)CN1C(=O)C(O)(c2c(C)[nH]c3ccccc23)c2ccccc21 (stereo not given) | nt | -5% | nt | nt | nt | nt
COc1ccc(CN=Cc2[nH]c3ccc(Br)c(Cl)c3c2O)cc1 | -4% | 14µM* | 9% | -12% | 13% | -38%
Cc1ccc(C)c(OCc2nc3ccccc3[nH]2)c1 | 3% | -23% | 6% | -18% | 5% | 3.2µM*
O=C(CSc1ccccc1F)NC(=O)NC1CCCC1 | 2% | -13% | 10% | -13% | -1% | 74%
CCn1nc(-c2ccccc2)c(-c2ccccc2)c(C(=O)Nc2nc(C)c(C(=O)N(C)C)s2)c1=O | nt | -27% | nt | nt | nt | nt
Cc1ccc(S(=O)(=O)N2[C@H](c3cccc(Cl)c3)CC(=O)[C@@H]3CN(S(=O)(=O)c4ccccc4C)[C@H](c4ccc(Cl)cc4)C[C@@H]32)cc1 | 10% | -11% | -6% | 5% | 6% | -10%
Cc1ccc(O)c(C=Nc2cc(C)ccc2O)c1 | 0% | 3% | 4% | -5% | -3% | -33%
NC(=S)N=Nc1c(O)cc(O)c2[nH]c(=O)ccc12 | 50µM* | 18µM* | 8% | -29% | 7% | -3%
CC1=C(C(=O)OCc2ccccc2)C(c2ccc(C(C)(C)C)cc2)NC(=O)N1CCCCCC(=O)O (stereo not given) | -16% | -9% | -6% | 16µM* | -10% | -1%
CN(c1ccc(OC(=O)CN2C(=O)NC3(CCCC3)C2=O)cc1)S(=O)(=O)c1ccccc1 | 10% | -16% | 0% | 12% | -9% | 2%
COc1ccc(NS(=O)(=O)c2ccc3c(c2)CCCN3C(=O)C2CCC2)cc1OC | nt | -5% | nt | nt | nt | nt
O=C(COc1coc(CN2CCc3ccccc3C2)cc1=O)Nc1ccc(F)cc1F | -19% | -9% | 9% | -6% | -1% | 11%
